The record followed here is the supplement of paper PMC11402862.

In this assay the test system is PPARalpha LBD (GAL4 fusion). The experiment in a line: luciferase reporter transactivation, fold of solvent control; higher = stronger receptor activation. Conditions: HEK293T, exposure time: 24 h. On the procedure:
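HEK293T cells were transiently transfected with a GAL4-DBD fused to the ligand-binding domain of a human nuclear receptor (PPARα, PPARγ, PPARδ, FXR, LXRα, PXR, RARα or CAR), the GAL4-(UAS)5-TK firefly luciferase reporter and a Renilla luciferase normalisation plasmid. Cells were exposed to compound for 24 h in 0.5% DMSO. Firefly/Renilla luciferase was expressed as fold of the solvent control (=1). Values are the mean of 2-3 biological replicates; receptor agonists were used as positive controls.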
For orientation: Reporter assays use an easily measured gene product as a stand-in for the process of interest.

For the compound `OCCC(F)(F)C(F)(F)C(F)(F)C(F)(F)C(F)(F)C(F)(F)F` [6:2 fluorotelomer alcohol], the luciferase reporter transactivation runs as follows: (concentration: 1 µM) 0.709; (concentration: 5 µM) 0.741; (concentration: 10 µM) 0.818; (concentration: 25 µM) 0.925; (concentration: 50 µM) 0.748; (concentration: 100 µM) 0.765. Also, the luciferase reporter transactivation (concentration: 250 µM) worked out at 0.656 and the luciferase reporter transactivation (concentration: 500 µM) stood at 0.825.
As to `O=S(=O)(O)CCC(F)(F)C(F)(F)C(F)(F)C(F)(F)C(F)(F)C(F)(F)F` [6:2 fluorotelomer sulfonic acid], the luciferase reporter transactivation came out at 1.06 (concentration: 1 µM); 0.983 (concentration: 5 µM); 1.08 (concentration: 10 µM); 1.08 (concentration: 25 µM); 1.13 (concentration: 50 µM); 1.78 (concentration: 100 µM).
For `O=C(O)C(F)(F)C(F)(F)C(F)(F)C(F)(F)F` [perfluoropentanoic acid], the luciferase reporter transactivation is, setting by setting: (concentration: 1 µM) 1.14; (concentration: 5 µM) 1.05; (concentration: 10 µM) 1.12; (concentration: 25 µM) 1.18; (concentration: 50 µM) 1.15; (concentration: 100 µM) 1.31. For the same compound, the luciferase reporter transactivation is, setting by setting: (concentration: 250 µM) 1.35; (concentration: 500 µM) 1.58.
For the compound `O=S(=O)(O)CCC(F)(F)C(F)(F)C(F)(F)C(F)(F)C(F)(F)C(F)(F)C(F)(F)C(F)(F)F` [8:2 fluorotelomer sulfonic acid], the luciferase reporter transactivation is, setting by setting: (concentration: 1 µM) 1.07; (concentration: 5 µM) 1.09; (concentration: 10 µM) 1.18; (concentration: 25 µM) 1.29; (concentration: 50 µM) 1.33; (concentration: 100 µM) 1.97. The luciferase reporter transactivation worked out at 1.6 (concentration: 250 µM) and 1.31 (concentration: 500 µM).
With `CC(C)(Sc1ccc(CCN(CCCCC2CCCCC2)C(=O)NC2CCCCC2)cc1)C(=O)O`, for the setting “concentration: 1 µM”, the luciferase reporter transactivation came out at 46.
